Laboratory results as given in PubChem BioAssay (NCI).
The panel holds about 83,000 compounds, 20% with a hit somewhere; the sample as a whole holds those more often.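 Method: cells in 96-well plates; compound added at one concentration; 48 h incubation; percent growth measured; values under 10 scored active.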 Unmarked numbers belong to inactive results. Activity calls are given as the source filed them.

Test system: SR leukemia
Experiment: NCI-60 one-dose screen, 48 h (100 = growth as untreated, 0 = no growth, -100 = all killed)
Settings: 10 µM
Method: Growth inhibition of the SR human tumor cell line is measured as a screen for anti-cancer activity. Cells are grown in 96 well plates and exposed to the test compound for 48 hours. Compounds are tested at a single concentration, which is 10^-5 M for most compounds. The reported endpoint is percent growth (GI% or GIPRCNT), where numbers from 0 - 100% represent growth inhibition, and numbers from -100% - 0 represent cell death. For example, a value of 40 represents 60% growth inhibition. A value of 0 means no net growth occurred over the course of the experiment. A value of -40 indicates 40% of cells at the beginning of the experiment died by the end of the experiment. A value of -100 means all cells are dead at the end of the experiment.
NCI-60 Human Tumor Cell Lines Screen was performed using the standard one-dose NCI protocol, which is described in more detail at https://dtp.cancer.gov/discovery_development/nci-60/default.htm.
Compounds with GIPRCNT values below 10 were considered active. Activity score was based on GIPRCNT using the following formula: […]
Score is 0 for GIPRCNT values of 100 or above, 50 for GIPRCNT values of 0, and 100 for GIPRCNT values of -100.

Compound | growth
CN(C)c1ccc(Cc2ccc(N(C)C)cc2Cl)c(Cl)c1 | 88.9%
CCOC(=O)c1ccoc1 | 86.4%
C[C@@H]1C=C2C(=O)O[C@@H]3CC[C@H](C1)[C@]23O | 18.6%
C=C(Cl)[C@@](Cl)(CBr)CC[C@@H](Br)C(C)(C)Cl | 75.6%
O=C(O)CN1C(=O)c2cccc3cccc(c23)C1=O | 112%
O=S(=O)(NCCNc1nccc(-c2c(-c3ccc(F)cc3)nc3sccn23)n1)c1ccc2ccccc2c1 | 46.6%
O=C(Nc1cccc(-n2cc(-c3ccncc3)c(-c3ccc(O)c(Cl)c3)n2)c1)c1cccc(C(F)(F)F)c1 | 18.4%
COc1ccc2c(c1)C(=O)c1c-2c(OCCN(C)C)nc2ccccc12 | 1.16% (active)
CCN1CCC2(CC1)OC(c1ccccc1)C(c1ccccc1)O2 (stereo not given) | 96.9%
COc1cc(-c2nc(-c3nnc(-c4ccccc4Cl)o3)c3ccccn23)cc(OC)c1OC | 72.2%
CCC(=O)N1C/C(=C/c2ccc(OC)cc2)C(=O)/C(=C/c2ccc(OC)cc2)C1 | -11% (active)
CCc1ccc2c(c1)N(CCO)C1=C(C(=O)OC1)C2c1ccccc1 (stereo not given) | 63.6%
N#CCCN1C/C(=C/c2ccc(Br)cc2)C(=O)/C(=C/c2ccc(Br)cc2)C1 | -17.3% (active)
CCOC(=O)N1C/C(=C/c2ccc(Cl)cc2)C(=O)/C(=C/c2ccc(Cl)cc2)C1 | -5.62% (active)
COc1cc(/C=N/NC(=O)c2ccccc2Nc2ccnc(C(F)(F)F)c2)ccc1O | -48.1% (active)
O=C(Nc1ccncc1)C(=O)c1cn(S(=O)(=O)c2cccc3ccccc23)c2ccccc12 | 21.2%
CC(=O)c1cc(Br)ccc1O | 102%
N#Cc1ncc(-c2ccc(C(F)(F)F)cc2)c(NCc2cc(C(F)(F)F)cc(C(F)(F)F)c2)n1 | 12.1%
COc1ccc2c(c1)N(CCO)C1=C(C(=O)OC1)C2c1ccc(OC)c(OC)c1 (stereo not given) | 21%
COc1ccc(-c2csc(NC(=O)CSc3nc(C)c(-c4ccccc4)n3Nc3ccccc3)n2)cc1 | 40.7%

Compound | growth
CCCCN(CCCC)c1cc(C(=O)CCCCCN)c2ccccc2n1 | -69.3% (active)
COc1ccc(NC(=O)Cc2nc3nc4sc(C)c(C)c4c(=O)n3[nH]2)cc1 | 99.1%
FC(F)(F)c1ccc(-c2cnc(Cl)nc2N2CCC3(CC2)OCCO3)cc1 | 81.5%
COc1ccc(-c2nc3sc(-c4ccccc4)c(-c4ccccc4)n3c2/C=C/C(=O)c2ccccn2)cc1 | 78.4%
O=S(=O)(NCCCNc1nccc(-c2c(-c3ccc(F)cc3)nc3sccn23)n1)c1ccc2ccccc2c1 | 28.5%
CCCCC(CCCCCC(CCCC)NCc1ccc2c(c1)OCO2)NCc1ccc2c(c1)OCO2 (stereo not given) | -64.8% (active)
CSc1nc(=O)n(Cc2ccc(F)cc2)c(=O)n1Cc1ccc(C)cc1 | 84.4%
Cc1ccc(NC(=O)Nc2nc3ccccc3s2)cc1NC(=O)Nc1nc2ccccc2s1 | 55.5%
Cc1cc(Cl)nc(N(CCCNc2ccnc3cc(Cl)ccc23)Cc2cccs2)n1 | -21.3% (active)
COc1ccccc1/C=C/C(=O)c1ccccc1 | 10.5%
O=c1oc2cc(OS(=O)(=O)c3ccccc3)ccc2c2c1CCCCC2 | 7% (active)
Cc1ccc(C(=O)Nc2cccc(F)c2)cc1NC(=O)C1(c2ncnc3[nH]ccc23)CC1 | 87.9%
CCN(CC)CCSCCN(CC)CC | 98.5%
CCCCCCCCCCCCCCCC(=O)OC1[C@@H](OC(=O)CCCCCCCCCCCCCCC)[C@@H](C(=O)N[C@@H](CCCCN)C(=O)OC)O[C@H]1n1cnc2c(=O)[nH]c(NC(=O)C(C)C)nc21 (stereo not given in full) | 9.69% (active)
COC(=O)C(C(C[N+](=O)[O-])c1ccccc1)=P(c1ccccc1)(c1ccccc1)c1ccccc1 (stereo not given) | 14.6%
CCCCOC(=O)Oc1ccc(C(=O)Oc2ccc(OCC)cc2)cc1 | 107%
COc1ccc(-c2nn(-c3cccc(NC(=O)c4ccc5c(c4)OCCO5)c3)cc2-c2ccncc2)cc1Cl | -9.34% (active)
CN(CCc1ccccn1)c1ccccc1 | 87.5%
CCN1Cc2c(/C=C/c3ccccc3)nc3ccc(OC)cc3c2N(c2cccc(Cl)c2)C1 | 11.7%
Cc1cc(O)c(C(C)(C)C)cc1Sc1cc(C(C)(C)C)c(O)cc1C | -33.1% (active)
